# Where “and” joins values, the source holds several entries; their conditions need not be identical. Equal entries are not always repeated. Records with an inconclusive call do not appear. Calls of active or inactive are those of the source. The calls were made as follows, unless noted: active = hit-call score of the fitted dose curve at least 0.9, where 1 is the maximum; inconclusive = response in the unintended direction; inactive = score below 0.9.
# Experiments:
# [1] = CCTE_Deisenroth_5AR_NBTE_acceptor: CCTE's 5alpha-reductase NanoBRET Target Engagement Assay - Autofluorescence Screen, Deisenroth Lab (AID 2284321; active = hit-call score of the fitted dose curve at least 0.9, where 1 is the maximum; inactive = score below 0.9;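 also: compound fluorescence in the acceptor channel under 460 nm excitation flags autofluorescence artifacts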); conditions: actives raise or lower the signal
# Outline: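 Autofluorescence counter-screen: chemicals at an assumed nominal 100 uM in DMSO were scanned in three independent runs with 460 nm excitation. Gain or loss of acceptor signal was fitted bidirectionally against DMSO.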
# SRD5A2 (gene 6716) = test: CCTE_Deisenroth_5AR_NBTE_ratio: CCTE's 5alpha-reductase NanoBRET Target Engagement Assay - Ratio, Deisenroth Lab (AID 2284322; active = hit-call score of the fitted dose curve at least 0.9, where 1 is the maximum; inactive = score below 0.9); conditions: actives raise or lower the signal
# Outline: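 SRD5A2-NanoLuc HEK293T; cmpd 10 nM-29.9 uM, 3 h preinc + testosterone tracer 2 h; NanoBRET ratio 650/460; bidirectional fit vs DMSO.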
# [2] = tested on: Brachyury (BRA) Protein Expression, Deisenroth Lab, TBXT (gene 6862); test: CCTE_Deisenroth_DEVTOX-GLR_legacy_Bra: (Legacy) CCTE's DevTox GLR-Endo Assay Evaluation of Brachyury (BRA) Protein Expression, Deisenroth Lab (AID 2284329; active = hit-call score of the fitted dose curve at least 0.9, where 1 is the maximum; inactive = score below 0.9)
# Outline: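 Percent Bra-positive cells, scored by high-content imaging against a threshold of 5x BMAD over the undifferentiated control median, with the 0.2% DMSO median subtracted. RUES2-GLR cultures were dosed twice at 24 h intervals across a 48 h differentiation, at 1 nM–200 uM in ten steps, with n=4 replicates.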
# [3] = CCTE_Deisenroth_DEVTOX-GLR_legacy_CellCount: (Legacy) Viability Assessment in CCTE's DevTox GLR-Endo Assay, Deisenroth Lab (AID 2284331; active = hit-call score of the fitted dose curve at least 0.9, where 1 is the maximum; inactive = score below 0.9); conditions: actives raise or lower the signal
# Outline: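 Human pluripotent RUES2-GLR cells differentiated 48 h with two 24-h-interval exposures, 10-point 1 nM–200 uM series, 0.2% DMSO. Fixed nuclei counted by high-content imaging (5 fields/well); bidirectional fit vs DMSO, n≥4.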
# [4] = tested on: SRY-box transcription factor 17 (SOX17) Protein Expression, Deisenroth Lab, SOX17 (gene 64321); test: CCTE_Deisenroth_DEVTOX-GLR_legacy_Sox17: (Legacy) CCTE's DevTox GLR-Endo Assay Evaluation of SRY-box transcription factor 17 (SOX17) Protein Expression, Deisenroth Lab (AID 2284341; active = hit-call score of the fitted dose curve at least 0.9, where 1 is the maximum; inactive = score below 0.9); conditions: actives raise or lower the signal
# Outline: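 RUES2-GLR human pluripotent cells differentiated toward endoderm for 48 h, dosed twice at 24 h intervals (1 nM–200 uM, 10 points). Imaging gives % SOX17+ cells (intensity >5x BMAD above pluripotent control median); bidirectional fit versus 0.2% DMSO.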
# [5] = tested on: SRY-box transcription factor 2 (SOX2) Protein Expression, Deisenroth Lab, SOX2 (gene 6657); test: CCTE_Deisenroth_DEVTOX-GLR_legacy_Sox2: (Legacy) CCTE's DevTox GLR-Endo Assay Evaluation of SRY-box transcription factor 2 (SOX2) Protein Expression, Deisenroth Lab (AID 2284346; active = hit-call score of the fitted dose curve at least 0.9, where 1 is the maximum; inactive = score below 0.9)
# Outline: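 Percent Sox2-positive cells was scored by high-content imaging of 5 fields per well. Positivity cutoff was 5x BMAD over the directed endoderm control, and the DMSO median was subtracted. Cells were RUES2-GLR, dosed twice at 24-h intervals over 48 h of differentiation (1 nM-200 uM).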
# SERPINA7 (gene 6906) = test: CCTE_GLTED_hTBG: CCTE's human Thyroxine-binding Globulin (TBG) Inhibition Assay, Great Lakes Toxicology and Ecology Division (GLTED) Lab (AID 2284343);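 also: active chemicals lower fluorescence versus DMSO baseline by displacing probe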
# Outline: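 Steps: combine TBG with chemical; incubate 2 hours so that disruptors release ANSA; record fluorescence (380 ex, 475 em). Loss of signal was fitted against DMSO controls.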
# [6] = IUF_NPC1_cytotoxicity_72hr: Cytotoxicity Assessment at 72 hours in the Leibniz Research Institute for Environmental Medicine (IUF) Neural Progenitor Cell Proliferation Assay (NPC1) (AID 2284332);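 also: rising LDH signal means more cytotoxicity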
# Outline: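 Readout is fluorescence from LDH-dependent resazurin conversion, sampled from culture medium after compound contact lasting 72 h. Each well holds one 0.25-0.35 mm human progenitor sphere kept at 37C, 5% CO2 with EGF and FGF.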
# [7] = CCTE_Mundy_HCI_iCellGluta_NOG_NeuronCount: CCTE's Neurite Outgrowth Assay in iCellGluta cells for Neuron Count, Mundy Lab (AID 2284340);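 also: cells fixed about 48 h after compound addition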
# Outline: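 Neuron count read by automated high-content imaging of Hoechst 33342 and betaIII-tubulin/Alexa Fluor-488 labelling in human iPSC glutamatergic neurons. Activity fitted relative to DMSO.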
# [8] = CCTE_Mundy_HCI_iCellGluta_NOG_NeuriteCount: CCTE's Neurite Outgrowth Assay in iCellGluta cells for Neurite Count, Mundy Lab (AID 2284342);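 also: chemical exposure about 48 hours starting 2 hours after plating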
# [9] = VALA_MIGHUV1_ScratchOnly_WoundArea: VALA Sciences human Umbilical Vein Endothelial Cell Migration (MIGHUV) Assay, Area of Scratch Wound Inhibited Recovery (AID 2284336)
# Outline: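 Wound area remaining after 24 h recovery imaged by Hoechst nuclear fluorescence in scratched HUVEC cultures, chemicals added within 30 min of scratching across a 6-point series. Gain of signal fitted against 0.1% DMSO; cytochalasin D positive control.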
# [10] = VALA_TUBHUV_Agonist_TubuleLength: VALA Sciences human Umbilical Vein Endothelial Tubule Formation (TUBHUV) Agonism Assay (AID 2284337)
# Outline: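 Tubule length quantified by CD31 immunofluorescence imaging after fixation. HUVEC-HDF co-cultures (1:3) pre-grown 3 days with 10 ng/ml VEGF, then dosed 3 days in VEGF medium; 0.1 % DMSO vehicle baseline.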
# [11] = VALA_TUBIPS_Agonist_CellCount: Viability Assessment in the VALA Sciences human iPS-derived Endothelial Tubule Formation (TUBIPS) Agonism Assay (AID 2284338)
smiles,measurement,setting,value
CC(=Cc1ccccc1)[N+](=O)[O-],outcome,[1],inactive
same,outcome,SRD5A2 (gene 6716),inactive
NC(=O)c1ccc(N)nc1,AC50,[2],24.1 µM (active)
same,AC50,[3],30.6 µM (active)
same,AC50,[4],21 µM (active)
same,AC50,[5],52.9 µM (active)
O=S1(=O)OC(c2cc(Br)c(O)c(Br)c2)(c2cc(Br)c(O)c(Br)c2)c2ccccc21,outcome,[1],inactive
same,AC50,SRD5A2 (gene 6716),4.66 µM (active)
same,AC50,SERPINA7 (gene 6906),7.4 µM (active)
CNC(=O)CSP(=O)(OC)OC,outcome,[6],inactive
CCC[CH2][Sn]([Cl])([Cl])[CH2]CCC,AC50,[1],5.59 µM (active)
same,AC50,SRD5A2 (gene 6716),13 µM (active)
O=S1OC[C@@H]2[C@H](CO1)[C@]1(Cl)C(Cl)=C(Cl)[C@@]2(Cl)C1(Cl)Cl (stereo partly drawn),outcome,[6],inactive
Cc1cc(C(F)(C(F)(F)F)C(F)(F)F)ccc1NC(=O)c1cccc(I)c1C(=O)NC(C)(C)CS(C)(=O)=O,outcome,[6],inactive
same,outcome,[7],inactive
same,outcome,[8],inactive
CS(=O)(=O)c1ccc(C(=O)C2C(=O)CCCC2=O)c(Cl)c1COCC(F)(F)F,outcome,[6],inactive
same,outcome,[7],inactive
same,AC50,[8],25.3 µM (active)
CC1(C)[C@H](C(=O)O[C@H](C#N)c2cccc(Oc3ccccc3)c2)[C@@H]1/C=C(\Cl)C(F)(F)F,outcome,[6],inactive
same,outcome,[7],inactive
same,outcome,[8],inactive
CCCCCCCCCCCCOS(=O)(=O)O,AC50,SERPINA7 (gene 6906),37.2 µM (active) and 56.4 µM (active)
Cc1ccccc1OP(=O)(Oc1ccccc1C)Oc1ccccc1C,AC50,[7],13.5 µM (active)
same,AC50,[8],12.5 µM (active)
Nc1ncn[nH]1,outcome,[9],inactive
same,outcome,[10],inactive
same,outcome,[11],inactive
OC(Cc1ccccc1Cl)(Cn1[nH]cnc1=S)C1(Cl)CC1 (stereo not drawn),outcome,[6],inactive
same,AC50,[7],50 µM (active)
same,outcome,[8],inactive
CCOP(=S)(OCC)O/N=C(\C#N)c1ccccc1,outcome,[1],inactive
same,AC50,SRD5A2 (gene 6716),20.1 µM (active)
same,AC50,SERPINA7 (gene 6906),20.6 µM (active)
Oc1cc(Cl)c(Cl)cc1Cl,AC50,SERPINA7 (gene 6906),40.8 µM (active)
O=[N+]([O-])c1ccccc1O,outcome,[1],inactive
same,AC50,SRD5A2 (gene 6716),50 µM (active)
CCOCn1c(-c2ccc(Cl)cc2)c(C#N)c(Br)c1C(F)(F)F,AC50,[6],50.4 µM (active)
same,AC50,[7],27.1 µM (active)
same,AC50,[8],21.3 µM (active)
same,AC50,SERPINA7 (gene 6906),2.12 µM (active)
O=c1nc(O)n(Cl)c(=O)n1Cl,outcome,[1],inactive
same,outcome,SRD5A2 (gene 6716),inactive
O=C(O)COc1cc(Cl)c(Cl)cc1Cl,AC50,SERPINA7 (gene 6906),45.6 µM (active)
O=c1[nH]c(=O)n(Cl)c(=O)n1Cl,outcome,[1],inactive
same,outcome,SRD5A2 (gene 6716),inactive
N#CCCC(Br)(C#N)CBr (stereo not drawn),AC50,[1],54.4 µM (active)
same,AC50,SRD5A2 (gene 6716),69.9 µM (active)

# — PubChem BioAssay (EPA / NIEHS)
